Results reported in PubChem BioAssay AID624330 (Southern Research Specialized Biocontainment Screening …, 2012).
The whole screen tested about 340,000 compounds, of which about 2,100 (0.62%) were called active.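 Rule for the calls: active = first-screen hits whose inhibition reached a set limit at any dose in the follow-up dose series; inconclusive = inhibition above the set first-screen limit but never retested; inactive = the rest.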 Not all results are given here. Measured potencies and affinities stand elsewhere.

These molecules were tested against Rac GTPase-activating protein 1 (Homo sapiens) (UniProt Q9H0H5) (assay: blockers of MgcRacGAP-driven Rac1 GTP hydrolysis – biochemical, ADP Hunter fluorescence, primary and confirmatory, confirmation (AID 624330;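 note: fluorescence reports GDP produced by GAP-driven GTP hydrolysis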)). Settings: MgcRacGAP-stimulated Rac1 GTP hydrolysis, at 30 µM, hits give high values, GST-tagged Rac1 F28L mutant substrate.
Chain of Rac GTPase-activating protein 1 (Homo sapiens) (Q9H0H5 whole entry, looked up): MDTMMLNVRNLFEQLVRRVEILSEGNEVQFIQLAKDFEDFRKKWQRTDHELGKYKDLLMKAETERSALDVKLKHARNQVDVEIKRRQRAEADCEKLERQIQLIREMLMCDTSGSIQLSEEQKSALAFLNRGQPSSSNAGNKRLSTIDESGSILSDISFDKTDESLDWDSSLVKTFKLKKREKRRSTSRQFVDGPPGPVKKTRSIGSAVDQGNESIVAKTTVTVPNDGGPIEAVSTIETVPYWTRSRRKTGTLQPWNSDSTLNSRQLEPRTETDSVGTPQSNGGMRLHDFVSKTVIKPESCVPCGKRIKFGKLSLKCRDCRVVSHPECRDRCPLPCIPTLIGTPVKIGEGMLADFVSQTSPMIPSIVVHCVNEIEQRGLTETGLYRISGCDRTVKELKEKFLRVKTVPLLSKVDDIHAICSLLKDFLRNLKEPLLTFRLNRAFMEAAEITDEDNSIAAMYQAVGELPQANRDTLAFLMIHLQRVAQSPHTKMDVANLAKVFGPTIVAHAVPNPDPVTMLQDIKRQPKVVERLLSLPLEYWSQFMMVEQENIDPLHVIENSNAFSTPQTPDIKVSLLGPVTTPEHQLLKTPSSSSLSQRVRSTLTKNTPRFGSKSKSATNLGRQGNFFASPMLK

inhibition, inactive:
Cc1ccc(SCC(=O)OCC(=O)N(CC(C)C)C2CCS(=O)(=O)C2)cc1C (stereo not drawn) 9.24%, O=C(COC(=O)COc1ccc(Cl)cc1Br)NC1CC1 -1.39%, O=C(NCCN1CCOCC1)c1ccc(CS(=O)c2ccccc2Cl)o1 (stereo not drawn) -0.13%, COc1ccc(N2CCN(Cc3nc4sc(C)c(C)c4c(=O)[nH]3)CC2)cc1 -6.7%, COc1cc(/C=C2/NC(=O)N(Cc3ccccc3F)C2=O)cc(OC)c1O 26.3%, COc1ccc(/C=C2/NC(=O)N(Cc3ccccc3F)C2=O)cc1OC 5.3%, CSc1ccc(CN2CCC(n3nccc3NC(=O)C3CCOC3)CC2)cc1 (stereo not drawn) 3.42%, CC(=O)c1ccc(NC(=O)C[n+]2cccc(C)c2)cc1 8.06%, Cc1ccc(NC(=O)CCc2ccc(C)o2)cc1 -3.13%, CC(=O)Nc1ccc(NC(=O)CCc2ccc(C)o2)cc1 10.6%, Cc1ccc[n+](CC(=O)Nc2ccc(C)c(C)c2)c1 -1.74%, CCOC(=O)C1C(c2cc(OC)c(O)c(OC)c2)NC(=S)NC1(O)C(F)(F)F (stereo not drawn) 4.21%, Cc1ccc(CNC(=O)C(c2ccccc2)c2ccccc2)cc1 6.74%, COc1ccc(S(=O)(=O)NNC(=O)c2cc3ccccc3o2)cc1 9.6%, O=C(NC1CC1)c1cc(F)c(F)cc1Cl 6.75%, O=C(/C=C/c1ccc(Br)o1)Nc1nccs1 -0.09%, Nc1ccc2c(c1)OC1(CCCCC1)O2 22.8%, O=C(Nc1ccc2c(c1)OC1(CCCC1)O2)C1CC1 9.85%, CC(O)[C@H]1CNC(=O)C(=O)N1CCc1cccc(F)c1 (stereo partly drawn) 5.42%, COc1ccccc1N1CCN(Cc2ccc(Br)o2)CC1 29.6%, COc1ccccc1N1CCN(Cc2ccsc2)CC1 25.3%, CCOc1ccc(CN2CCC(C(=O)N3CCN(c4ccccc4F)CC3)CC2)cc1OC 23.7%, CCN1CCN(C(=O)C2CCN(Cc3cc(Cl)ccc3O)CC2)CC1 12.1%, COc1ccc(CN2CCC(C(=O)N3CCN(c4ccccc4F)CC3)CC2)cc1OC 8.86%, COc1cc(CN2CCC(C(=O)N3CCN(c4ccccc4F)CC3)CC2)cc(OC)c1O 23.4%, COc1cc(CN2CCN(c3cccc(C)c3C)CC2)cc(OC)c1O 27%, O=C(C1CC1)N1CCN(Cc2ccccc2)CC1 7.23%, CCC(C)NC(=O)C1c2ccccc2C(=O)N1Cc1ccc(F)cc1 (stereo not drawn) 8.48%
